Consider 32 compounds from PubChem BioAssay.

SMILES strings stand for the structures. Calls of active or inactive are those of the source. The rule behind the calls is not given here.

The first assay deals with Botulinum neurotoxin type F light chain protease (Clostridium botulinum). In words: Botulinum neurotoxin type F light chain protease inhibition, multiplex microsphere flow cytometry, validation set (AID 588459). The settings on record: multiplex microsphere protease substrate cleavage assay, at 10 µM, active compounds read high. On the technique in general: A flow cytometer gives signals particle by particle.
The inhibition is the relative decrease from the control value, in per cent. `CC(=O)c1cccc2c(O)c(C3=Nc4ccccc4C3=O)[nH]c12`: the inhibition was -2.1% (inactive). For the compound `CC1CNCCN1S(=O)(=O)c1cccc2cnccc12` (configuration not stated), the inhibition is 2.5% (inactive).

Consider `N/C(=N\OC(=O)c1ccc(Br)o1)c1ccccn1`, for which the inhibition is -0.2% (inactive). The same measure, in the same setting: the figure for `NNC(=O)c1ccncc1` is 1.1% (inactive); for `CN1C(C(=O)Nc2ccccn2)=C(O)c2ccccc2S1(=O)=O` it is 1.9% (inactive).

In another assay the target is Botulinum neurotoxin type A (Clostridium botulinum) (UniProt P0DPI0). In words: BoNT/A light chain protease inhibitors, biochemical, multiplex microsphere flow cytometry, validation set (AID 588460). The settings on record: at 10 µM, active compounds read high.
Botulinum neurotoxin type A (Clostridium botulinum), sequence (P0DPI0 whole entry, looked up): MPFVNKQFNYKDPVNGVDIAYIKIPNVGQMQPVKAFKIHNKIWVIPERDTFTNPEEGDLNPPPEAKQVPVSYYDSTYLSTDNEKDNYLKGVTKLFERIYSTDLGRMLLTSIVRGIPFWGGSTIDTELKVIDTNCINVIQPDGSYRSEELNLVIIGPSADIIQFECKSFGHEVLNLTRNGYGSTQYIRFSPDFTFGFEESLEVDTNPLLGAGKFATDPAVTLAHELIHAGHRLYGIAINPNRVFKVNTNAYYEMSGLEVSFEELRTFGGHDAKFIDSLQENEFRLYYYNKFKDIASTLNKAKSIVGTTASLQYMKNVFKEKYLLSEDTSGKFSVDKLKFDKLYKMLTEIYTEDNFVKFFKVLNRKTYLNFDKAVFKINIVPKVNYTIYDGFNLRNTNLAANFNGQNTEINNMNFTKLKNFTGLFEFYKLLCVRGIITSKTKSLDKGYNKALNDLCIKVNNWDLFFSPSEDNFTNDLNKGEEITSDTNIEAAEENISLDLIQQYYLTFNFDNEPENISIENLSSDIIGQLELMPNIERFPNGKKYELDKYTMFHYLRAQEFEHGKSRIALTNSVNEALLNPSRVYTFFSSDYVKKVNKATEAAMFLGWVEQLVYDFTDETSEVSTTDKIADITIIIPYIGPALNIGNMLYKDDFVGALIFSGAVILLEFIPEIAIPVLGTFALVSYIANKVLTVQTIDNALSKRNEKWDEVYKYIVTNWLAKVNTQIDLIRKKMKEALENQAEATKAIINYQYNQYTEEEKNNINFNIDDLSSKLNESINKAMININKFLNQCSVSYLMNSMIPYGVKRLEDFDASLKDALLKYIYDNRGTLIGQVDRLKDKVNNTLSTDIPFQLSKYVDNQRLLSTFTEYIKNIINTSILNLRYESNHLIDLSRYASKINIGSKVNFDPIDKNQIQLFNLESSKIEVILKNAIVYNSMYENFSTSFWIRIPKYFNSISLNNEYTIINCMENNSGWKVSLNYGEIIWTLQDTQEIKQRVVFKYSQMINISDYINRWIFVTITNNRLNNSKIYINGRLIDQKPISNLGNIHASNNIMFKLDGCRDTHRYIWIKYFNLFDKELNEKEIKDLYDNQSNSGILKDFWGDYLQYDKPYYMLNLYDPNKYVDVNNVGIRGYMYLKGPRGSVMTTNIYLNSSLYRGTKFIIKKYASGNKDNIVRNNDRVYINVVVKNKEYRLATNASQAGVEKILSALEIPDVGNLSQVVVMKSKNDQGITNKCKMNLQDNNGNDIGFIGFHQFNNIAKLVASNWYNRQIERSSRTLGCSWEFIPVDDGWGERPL
Regarding `Cc1ccc(S(=O)(=O)Nc2ccc(S(=O)(=O)Nc3cc(C)nc(C)n3)cc2)cc1`, the inhibition was 0.6% (inactive). For `Cc1ccc2[nH]c3c(c2c1)CN(C)CC3`, the inhibition was -0.7% (inactive). Regarding `O=C1CC2(CCCC2)CC(=O)N1CCCCN1CCN(c2ncccn2)CC1`, the inhibition was 0.2% (inactive).

With `CN1CCc2cccc3c2[C@H]1Cc1ccc(O)c(O)c1-3`, the inhibition is -6.5% (inactive). On the same count and under the same terms, in the case of `CN(C)c1ccc(Nc2c3c4c(cccc4n(C)c2=O)C(=O)c2ccccc2-3)cc1` it was -3.2% (inactive). Same read-out and setting: in the case of `NS(=O)(=O)c1cc2c(cc1Cl)NC(CSCc1ccccc1)=NS2(=O)=O` it was 0% (inactive).

As for `O=C(c1ccc(-c2ccccc2)c(F)c1)C1CCCN(C(=O)c2cncs2)C1` (configuration not stated), the inhibition is 0.5% (inactive). `CC(C(=O)O)c1cccc(C(=O)c2ccccc2)c1` (configuration not stated): the inhibition is -1.5% (inactive). For the compound `COc1ccc(OCc2cccc(C(=O)NN)c2)cc1`, the inhibition is 1.2% (inactive). Take `CCc1cccc2c1NC1(CCCC1)CC2C` (configuration not stated): the inhibition was -1.3% (inactive). On the same count and under the same terms, in the case of `O=C1CC(c2ccc(O)cc2)Oc2cc(O)cc(O)c21` (configuration not stated) it was -1.8% (inactive).

In the case of `CC[C@H](C)C(=O)O[C@H]1C[C@@H](C)C=C2C=C[C@H](C)[C@H](CC[C@@H]3C[C@@H](O)CC(=O)O3)[C@H]21`, the inhibition was 0.7% (inactive). Still for that read-out and setting: the figure for `CN(C)CCN(Cc1ccccc1)c1ccccn1` is 0% (inactive).

Regarding `O=C(NCCN1CCCCC1)c1c(O)c2ccccc2[nH]c1=O`, the inhibition is 0.4% (inactive). Turning to `COc1cc2c(cc1OC)C(=S)NC(C)(C)C2`, the inhibition is -0.8% (inactive). On the same count and under the same terms, in the case of `CN(C)CCCN1c2ccccc2CCc2ccc(Cl)cc21` it was -0.7% (inactive); in that of `COc1ccc2c3c([nH]c2c1)C1(NCC3)C(=O)Nc2ccccc21` (configuration not stated), -0.7% (inactive); in that of `C=CCc1ccc(OCC(O)COc2ccc(CC=C)cc2OC)c(OC)c1`, -0.2% (inactive). Regarding `COc1cc2c3c(c1)C1(C(=O)N3C(C)(C)C=C2C)C(C#N)=C(N)Oc2cc(C)oc(=O)c21` (configuration not stated), the inhibition was 2.4% (inactive).

For `CC(C)NCC(O)COc1ccc(CC(N)=O)cc1` (configuration not stated), the inhibition is -1.9% (inactive). Take `CC(C)(C)c1ccc(C(O)CCCN2CCC(C(O)(c3ccccc3)c3ccccc3)CC2)cc1` (configuration not stated): the inhibition was -2.5% (inactive). Consider `CN(C)CCC(c1ccc(Cl)cc1)c1ccccn1` (configuration not stated), for which the inhibition was -0.2% (inactive). The same measure, in the same setting: in the case of `COc1cc(OC)c2c(C)c(Cl)c(=O)oc2c1` it was -0.8% (inactive); in that of `NC(N)=NC(=O)Cc1c(Cl)cccc1Cl`, -1.8% (inactive).

For the compound `Cc1ccc(Cl)c(OCCCN(C)Cc2ccccc2)c1`, the inhibition was 0.1% (inactive). Still for that read-out and setting: the figure for `CCC(C(=O)OCCN(CC)CC)c1ccccc1` (configuration not stated) is 0.3% (inactive); for `CN1CCc2cccc3c2[C@@H]1Cc1ccc(O)c(O)c1-3` it is -6.6% (inactive). For `CC(=O)c1cccc2c(O)c(C3=Nc4ccccc4C3=O)[nH]c12`, the inhibition was 0.6% (inactive). On the same count and under the same terms, the figure for `CC1CNCCN1S(=O)(=O)c1cccc2cnccc12` (configuration not stated) is -0.1% (inactive). Still for that read-out and setting: in the case of `N/C(=N\OC(=O)c1ccc(Br)o1)c1ccccn1` it was -0.3% (inactive); in that of `NNC(=O)c1ccncc1`, -0.2% (inactive); in that of `CN1C(C(=O)Nc2ccccn2)=C(O)c2ccccc2S1(=O)=O`, 1.5% (inactive).
